For seven compounds, outcome results are on record in PubChem BioAssay AID493194 (Broad Institute, 2011).

Entries with a potency or affinity are not part of this list. Records with an inconclusive call do not appear. Activity calls are given as the source filed them.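 The calls were made as follows: active = a valid curve of falling signal whose half-effect concentration is at most ten times the top tested dose; inconclusive = flat curve at 30 to 70% inhibition, or poor fit; inactive = signal rise, flat within 30%, or potency beyond limit.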

In the experiment the target is Scavenger receptor class B member 1 (Mus musculus) (UniProt Q61009). In words: inhibitors of SR-BI mediated HDL lipid uptake, dose response, ldlA[mSR-BI] cells, fluorescence, cherry pick (AID 493194).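 Also: CHO cells lacking LDL receptor and overexpressing mouse SR-BI; cellular uptake of fluorescently labeled HDL measured as cell fluorescence.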 Conditions: CHO ldlA[mSR-BI] DiI-HDL uptake fluorescence, 3 h; series mostly up to 35 µM.
Sequence of Scavenger receptor class B member 1 (Mus musculus) (Q61009 whole entry, looked up): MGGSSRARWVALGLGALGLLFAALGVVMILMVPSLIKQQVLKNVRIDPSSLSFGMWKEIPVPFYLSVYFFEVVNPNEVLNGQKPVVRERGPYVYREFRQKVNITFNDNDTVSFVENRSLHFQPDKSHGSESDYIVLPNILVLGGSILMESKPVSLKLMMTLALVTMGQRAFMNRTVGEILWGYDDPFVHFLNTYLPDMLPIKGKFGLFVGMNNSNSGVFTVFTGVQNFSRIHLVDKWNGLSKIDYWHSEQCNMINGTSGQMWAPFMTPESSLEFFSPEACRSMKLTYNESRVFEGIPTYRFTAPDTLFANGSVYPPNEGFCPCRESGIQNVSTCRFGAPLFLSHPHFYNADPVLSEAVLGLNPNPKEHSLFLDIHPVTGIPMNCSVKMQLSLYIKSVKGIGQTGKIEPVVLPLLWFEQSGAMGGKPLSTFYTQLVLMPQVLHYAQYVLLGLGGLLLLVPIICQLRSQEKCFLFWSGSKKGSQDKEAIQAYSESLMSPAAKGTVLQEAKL
On to `COC(=O)c1ccc(C(=O)Nc2nc3cc(N)c(C)cc3s2)cc1`, for which the compound was classed as inactive.

Consider `Cc1nc2c(cnn2-c2ccccc2Cl)c(=O)n1-c1ccc(N2CCC(C)CC2)cc1`, for which the compound was called inactive.

For the compound `CNc1nc(-c2ccc3c(c2)CCN3C(=O)c2ccc(F)cc2)cs1`, the compound was called inactive.

With `CCOC(=O)C1CCN(C(=O)Cn2cnc3sc(C)c(S(=O)(=O)N4CCC(C)CC4)c3c2=O)CC1`, the call was inactive.

Consider `Cc1cc(C)nc(Nc2n[nH]c(-c3ccc(C(C)(C)C)cc3)n2)n1`, for which the result was inactive.

In the case of `CC(=O)c1ccc(N2CCN(C(=O)/C=C/c3ccc(S(=O)(=O)NCc4ccco4)cc3)CC2)cc1`, the compound was called inactive.

As for `Cc1c(C(=O)Nc2cccc(Cl)c2)c2ccccn2c1CCc1ccncc1`, the call was inactive.
